# Source: PubChem BioAssay
# Akt phos inh: inhibitors of Akt phosphorylation | Neuro2A IGF-stimulated pAkt S473 HTRF, 20 min; stronger effect = lower value | activity change, % for hits at 50 µM | hit rate 0.32% among 360,000 | AID 651550; in the data active = activity change below about -80%; inconclusive = mostly about -51% to -80%
#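 Single-point screen (50 µM final compound) in Neuro2A cells stimulated 20 min with 6 nM IGF at 37 deg C. After lysis, Ser473-phosphorylated Akt read by HTRF (ex 330 nm, em 615/665 nm) as the 665/615 ratio.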
# BRCA1 expr act: increases BRCA1 expression; MCF7-BRCA1-FFLuc reporter, luminescence, 48 h; response scale: scaled: vehicle 0%, 10 µM genistein 100%; Potency, µM (series often up to 46.1 µM), actives largely listed as activators; hit rate 1.1% among 380,000; AID 624202; also: nearly all actives have a fitted effect of over 80% in size
#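 Luminescence from a BRCA1-driven firefly luciferase in MCF7 cells was read after 48 h compound exposure at 37 C. Data normalized against DMSO and a 10microM genistein activation control, then curve-fitted across the titration.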
# MmCpn inh: inhibitors of Methanococcus maripaludis chaperonin TRiC (MmCpn). purified Mm-Cpn ATPase, ADP Transcreener TR-FRET. Potency, µM (doses to about 76.9 µM), most hits filed as inhibitors. hit rate 0.031% among 330,000. AID 504842; also: nearly all actives have a fitted effect of over 80% in size
#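 Reaction buffer contained 30 mM Tris pH 7.4, 100 mM KCl, 5 mM MgCl2 and 1 mM DTT. Mm-CPN (25 nM final) hydrolysed 10 uM ATP over 30 min at 37°C; ADP was read by HTRF.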
# CCT modulator: modulators of cytosolic chaperonin (CCT/TRiC) activity; hit rate 0.3% among 360,000; purified chaperonin ATPase assay, HTRF ADP detection, 30 min; activity change, % (no concentration beside the values), hits read low; in the data active = activity change below about -30%
#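 First, chaperonin was dispensed at 40 nM or 20 nM final depending on batch activity. Next, compounds were pinned at 76 uM and ATP added at 10 uM. After 30 min at 37 °C, ADP detection reagents ran 30 min at ambient temperature.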
# AT treatment: potential ataxia-telangiectasia treatment; hit rate 0.19% among 320,000; F2112 A-T fibroblasts, KAP-1 phosphorylation AlphaLISA; neocarzinostatin DNA damage 30 min before lysis; AID 485349; Potency, µM (doses to about 57.5 µM), actives largely listed as activators; also: nearly all actives have a fitted effect of over 45% in size
#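 hTERT-immortalized A-T patient fibroblasts (F2112), 500 cells/well in OPTI-MEM, 1% FBS, got compounds for 60 min, then NCS for 30 min at 37C. Lysates were then assayed for phospho-KAP-1 by AlphaLISA (anti-pKAP1 donor, anti-KAP1 acceptor beads), 6 hr at 25C.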
# A number is an active result; i = inactive; ? = inconclusive; nt = no result shown; [ ] = remark or other dose. Sampled rows, rich in hits. Any-hit rate of the full collection: about 1.8%. Unless noted, calls follow the shape of the dose curve; as a rule, active = well fitted curve in the direction sought with a large enough effect; inconclusive = small, poorly fitted or top-dose-only effect, or another doubt; inactive = no such curve, though single readings can be large; an effect the other way counts as inactive or inconclusive.
SMILES,Akt phos inh,BRCA1 expr act,MmCpn inh,CCT modulator,AT treatment
Cc1ccc(-c2cc(C(=O)NCc3ccccn3)no2)cc1,i,11µM,i,i,i
c1ccc2[nH]c(CCCc3nc4ccccc4[nH]3)nc2c1,i,i,i,i,i
Cc1cccc(OCC(=O)N2CCC(c3ccccc3)C2)c1 (stereo not given),i,7.94µM,i,i,i
COc1cc2c(cc1OC)CN(CC(=O)Nc1ccc(C#N)cc1)CC2,-106.8%,i,i,i,i
COc1ccc(-c2nnc(COc3ccc(Br)cc3C)o2)cc1,i,i,nt,i,nt
CCN(CC)C(=O)c1[nH]cnc1C(=O)N[C@H](C)c1ccccc1,i,i,i,i,i
Cc1ccc(NC(=O)CCCc2ccccc2)nc1,i,11µM,?,i,i
Cc1ccc(NC(=O)c2cc(C)nc3ccccc23)cc1,i,i,i,i,i
C=C1NN(Cc2ccc(OC)cc2)C(=O)N1c1ccccc1,nt,i,nt,nt,nt
COc1ccccc1CNC(=O)CS(=O)(=O)Cc1ccccc1,i,i,i,i,i
Clc1ccc(-c2cn3cccnc3n2)cc1,i,?,i,i,i
Cc1cc(C(=O)NCCC2=CCCCC2)no1,i,10µM,i,i,i
O=C(/C=C/c1ccco1)NCCc1ccccc1,i,6.3µM,i,i,i
COc1ccc(N2CCN(CCCNC(=O)C3CCC(CNc4nc(=S)[nH]c5ccccc45)CC3)CC2)cc1 (stereo not given),i,i,i,i,i
CN(C)c1ccc(C2=Cc3ccccc3C2)cc1,nt,i,nt,nt,nt
CN(c1ccccc1)c1nc2ccsc2c(=O)s1,i,10µM,i,i,i
CC(Sc1nnc(-c2ccccc2)n1C)C(=O)NCc1ccco1 (stereo not given),nt,i,nt,nt,nt
Cc1ccc(C(=O)OCC(=O)N2CCCCCC2)c(O)c1,i,13µM,i,i,i
NNc1ccc(Cl)c(C(=O)O)c1,i,11.2µM,i,i,i
Cc1ccc(C(=O)Nn2cnc3scc(-c4cccs4)c3c2=O)c(O)c1,i,i,i,-47,i
COc1ccccc1-n1cc(C(=O)NCC(=O)N2CCN(c3ccccc3)CC2)c2ccccc2c1=O,i,12.6µM,i,i,i
OC(c1cc(C(F)(F)F)nc2c(C(F)(F)F)cccc12)C1CCCCN1 (stereo not given),i,i,i,i,i
Cc1cc(C)cc(OCc2nc3ncc(Br)cc3[nH]2)c1,i,i,nt,i,nt
O=c1cc(-c2ccccc2)oc2ccc(O)cc12,i,2.8µM,i,i,i
Cc1ccc(CSc2nnc(SCC(=O)N/N=C/c3c(C)nn(-c4ccccc4)c3C)s2)cc1,i,i,i,i,i
SMILES,Akt phos inh,BRCA1 expr act,MmCpn inh,CCT modulator,AT treatment
COc1cc(CC(=O)N(C)CC(=O)Nc2ccc(Cl)c(C(F)(F)F)c2)cc(OC)c1OC,i,i,i,i,i
COc1ccc(CCNC(=O)c2ccc3c(c2)S(=O)(=O)N=C2CCCCCN23)cc1,i,i,i,i,i
CC(C)[C@H](N)c1nnc(SCc2ccc(Cl)cc2)o1,i,i,i,i,i
CC(=O)Nc1nc(COc2ccc3ccccc3c2)cs1,nt,i[1.84 µM],i,i,nt
O=c1oc2ccccc2nc1/C=C(\O)c1ccccc1,i,3.55µM,i,i,i
O=C(Nc1ccc2c(c1)OCCO2)c1c(F)cccc1F,i,2.51µM,i,i,i
Cc1ccc(CSc2nnc(-c3ccco3)o2)cc1,i,5µM,i,i,i
CCNc1nc(-c2ccc(Cl)cc2)cs1,i,2.8µM,i,i,i
O=C(CSc1cn(Cc2ccccc2)c2ccccc12)Nc1nccs1,i,11.2µM,i,i,i
O=C(NCCc1ccccc1)C1Cc2c(-c3ccccc3Oc3ccccc3)ccnc2O1 (stereo not given),i,i,nt,i,nt
Brc1ccc(C2=Nc3cccc4cccc(c34)N2)o1,i,i,i,-44,i
COc1ccc(-c2csc(NC(=O)c3ccc(S(=O)(=O)N4CCc5ccccc5C4)cc3)n2)c(OC)c1,i,i,50.1µM,i,i
O=C(Nc1cccc(O)c1)c1cc(-c2cccs2)on1,i,i,i,i,i
CCOC(=O)C1CCCN(C(=O)c2ccc3nc(-c4ccccc4)c(-c4ccccc4)nc3c2)C1 (stereo not given),nt,i,40µM,i,i
CN(C)/C=C/C(=O)c1ccc(-c2ccc(Cl)cc2Cl)o1,i,11.2µM,i,i,i
O=C(NCCc1cccs1)C1CC(c2cccc(F)c2)=NO1 (stereo not given),i,i,i,i,40µM
Cc1ccccc1S(=O)Cc1ccc(C(=O)NC2CCCCCC2)o1 (stereo not given),nt,i,nt,nt,nt
CCCC(=O)Nc1ccccc1NC(C)=O,i,i,i,-31,i
NC(=O)c1cc2ccccc2o/c1=N\NC(=O)c1ccncc1,i,i,i,i,i
Cc1ccc(C)c(N2CCN(C(=O)CN3CCSc4ccc(S(=O)(=O)N(C)C)cc43)CC2)c1,nt,i,nt,nt,nt
COc1cc(/C=C/c2ccnc3ccccc23)cc(OC)c1OC,nt,i,nt,nt,nt
CCc1ccc(OC(=O)Nc2ccccc2)cc1,i,2.8µM,i,i,i
CNc1nc(-c2ccc(Cl)cc2)cs1,i,?,i,i,i
O=C(OCC(=O)N1CCN(c2ccccc2)CC1)c1ccccc1[N+](=O)[O-],i,13µM,i,i,i
O=C(N[C@H]1C/C=C\C[C@@H](CC(=O)N(CCO)Cc2ccccc2)C(=O)NC[C@H](c2ccccc2)OC1=O)OCC1c2ccccc2-c2ccccc21,i,i,i,i,i
SMILES,Akt phos inh,BRCA1 expr act,MmCpn inh,CCT modulator,AT treatment
CC(=O)c1ccc(NC(=O)c2nc(-c3ccccc3)n(-c3ccc(C)cc3)n2)cc1,nt,i,nt,nt,nt
Cc1nc([N+](=O)[O-])cn1CC(=O)c1ccc2c(c1)OCCO2,nt,i,nt,nt,nt
COc1cccc(NC(=O)Cc2nc(-c3ccccc3)sc2-c2ccc(C)cc2)c1,i,i,40µM,i,i
Cc1ccc(NC(=O)C2CCN(S(=O)(=O)c3cccc4nonc34)CC2)c(Cl)c1,nt,i,nt,nt,nt
O=C1CN(CC(=O)N2CCCCC2)c2ccccc2O1,i,i,i,i,i
O=C(CCN1CCC(c2ccccc2)C1)c1cccs1 (stereo not given),i,i,i,i,i
COc1ccc2[nH]c3c(NCCN(C(C)C)C(C)C)ncnc3c2c1,i,i,i,-52.3,i
N#CC1=C(N)OC2=C(C(=O)CCC2)C1CCc1ccccc1 (stereo not given),i,i,i,i,i
COC(=O)c1ccc(NC(=O)Cc2ccc(F)cc2)cc1,i,i,i,i,i
CCOC(=O)c1sc(-c2ccc(OC)cc2)cc1N,i,?,i,i,i
CC(=O)c1cccc(OCc2cc(C(=O)NCCC3=CCCCC3)no2)c1,i,3.2µM,i,i,i
COc1ccccc1-n1cc(C(=O)NCC(=O)N2CCN(c3ccccn3)CC2)c2ccccc2c1=O,i,i,i,i,22.4µM
Cn1nnnc1Sc1ncnc2scc(-c3cc4ccccc4o3)c12,nt,i,39.8µM,nt,?
